Laboratory results as given in the supplement of paper PMC10849652.
Of roughly 7,900 targets only a part is listed; those with a hit were picked by preference. About 0.6% of all pairs of compound and target were hits.

Key:
Test in all cases: log2 fold change, soluble protein after heating vs DMSO (PISA); higher = thermal stabilisation; K562 cells, 10 uM, 30 min; active = over 0.2 and 3.5 SD of the protein, either way, in both replicates (recomputed)
bafetinib = compound: Cc1ccc(NC(=O)c2ccc(CN3CC[C@H](N(C)C)C3)c(C(F)(F)F)c2)cc1Nc1nccc(-c2cncnc2)n1 [bafetinib]
Procedure, shortened: (§1)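 K562 cells at 2×10^6 cells/mL were treated for 30 min with 10 μM compound, and aliquots were heated for 3 min over 48°C-58°C before pooling. Extraction used PBS with 0.5% NP-40 at 4°C, and soluble protein was the supernatant after 21,000xg for 90 min, measured by TMTpro 16plex LC-MS/MS with channel sums equalised. Thermal stability values, relative to control samples and from duplicates, are log2 fold changes.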

[1] = compound: Cc1cccc(CC(=O)N2CCc3c2ccc(-c2cn(C)c4ncnc(N)c24)c3F)n1
Procedure, shortened: as §1

nilotinib = compound: Cc1cn(-c2cc(NC(=O)c3ccc(C)c(Nc4nccc(-c5cccnc5)n4)c3)cc(C(F)(F)F)c2)cn1 [nilotinib]
Procedure, shortened: as §1

[2] = compound: Cc1nc(Nc2n[nH]c3c2CN(C(=O)N[C@H](CN(C)C)c2ccccc2)C3(C)C)c2sccc2n1
Procedure, shortened: as §1

dasatinib = compound: Cc1nc(Nc2ncc(C(=O)Nc3c(C)cccc3Cl)s2)cc(N2CCN(CCO)CC2)n1 [dasatinib]
Procedure, shortened: as §1

[3] = compound: Cc1ncc(-c2ccnc(Nc3ccc(S(C)(=O)=O)cc3)n2)n1C(C)C
Procedure, shortened: as §1

[4] = compound: Cn1cc(-c2ccc3c(c2)CCN3C(=O)Cc2cccc(C(F)(F)F)c2)c2c(N)ncnc21
Procedure, shortened: as §1

[5] = compound: Cn1cc(-c2ccc3nnc(C(F)(F)c4ccc5ncccc5c4)n3n2)cn1
Procedure, shortened: as §1

tipifarnib = compound: Cn1cncc1[C@@](N)(c1ccc(Cl)cc1)c1ccc2c(c1)c(-c1cccc(Cl)c1)cc(=O)n2C [tipifarnib]
Procedure, shortened: as §1

mubritinib = compound: FC(F)(F)c1ccc(/C=C/c2nc(COc3ccc(CCCCn4ccnn4)cc3)co2)cc1 [mubritinib]
Procedure, shortened: as §1

[6] = compound: NC(=O)Nc1cc(-c2cccc(F)c2)sc1C(=O)N[C@H]1CCCNC1
Procedure, shortened: as §1

[7] = compound: NC(=O)c1cnc(N[C@@H]2CCCC[C@@H]2N)nc1Nc1cccc(-n2nccn2)c1
Procedure, shortened: as §1

[8] = compound: NC1(c2ccc(-c3nc4ccn5c(=O)[nH]nc5c4cc3-c3ccccc3)cc2)CCC1
Procedure, shortened: as §1

[9] = compound: NCC(=O)Nc1ccc(-n2nc(C(F)(F)F)cc2-c2ccc3c(ccc4ccccc43)c2)cc1
Procedure, shortened: as §1

entinostat = compound: Nc1ccccc1NC(=O)c1ccc(CNC(=O)OCc2cccnc2)cc1 [entinostat]
Procedure, shortened: as §1

vorinostat = compound: O=C(CCCCCCC(=O)Nc1ccccc1)NO [vorinostat]
Procedure, shortened: as §1

citarinostat = compound: O=C(CCCCCCNC(=O)c1cnc(N(c2ccccc2)c2ccccc2Cl)nc1)NO [citarinostat]
Procedure, shortened: as §1

silmitasertib = compound: O=C(O)c1ccc2c(c1)nc(Nc1cccc(Cl)c1)c1ccncc12 [silmitasertib]
Procedure, shortened: as §1

[10] = compound: O=C1NC(=O)C(c2cnc3ccccn23)=C1c1cn2c3c(cc(F)cc13)CN(C(=O)N1CCCCC1)CC2
Procedure, shortened: as §1

[11] = compound: c1cc(OCCN2CCCCC2)cc(-c2n[nH]c3ccc(-c4nnc[nH]4)cc23)c1
Procedure, shortened: as §1

Measured: log2 fold change

SELENOH (UniProt Q8IZQ5)
inactive: bafetinib 0.042 | [1] 0.21 | nilotinib -0.02 | [2] 0.011 | dasatinib 0.076 | [3] 0.012 | [4] -0.039 | [5] 0.036 | tipifarnib -0.01 | mubritinib -0.009 | [6] 0.227 | [7] 0.194 | [8] 0.011 | [9] 0.049 | entinostat 0.066 | vorinostat -0.007 | citarinostat 0.067 | silmitasertib 0.011 | [10] 0.038 | [11] 0.053

RNASET2 (UniProt O00584)
Sequence of UniProt O00584 (O00584 whole entry, looked up): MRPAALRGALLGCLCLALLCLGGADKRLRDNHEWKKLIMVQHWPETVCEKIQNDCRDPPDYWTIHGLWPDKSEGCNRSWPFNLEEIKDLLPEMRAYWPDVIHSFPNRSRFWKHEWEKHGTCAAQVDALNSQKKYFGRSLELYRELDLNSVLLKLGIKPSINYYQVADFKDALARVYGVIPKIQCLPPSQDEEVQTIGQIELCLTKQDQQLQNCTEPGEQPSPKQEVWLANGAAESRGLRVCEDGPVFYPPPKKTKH
inactive: [1] -0.006 | nilotinib 0.016 | [2] -0.002 | dasatinib -0.031 | [3] -0.034 | [4] -0.065 | [5] 0.027 | tipifarnib 0.067 | mubritinib 0.021 | [6] -0.082 | [7] -0.114 | [9] -0.033 | entinostat -0.012 | vorinostat -0.04 | citarinostat 0.074 | silmitasertib -0.018 | [10] -0.048 | [11] -0.102
active: bafetinib -0.261 | [8] -0.285

RBM22 (UniProt Q9NW64)
inactive: bafetinib -0.085 | [1] 0 | nilotinib -0.019 | [2] -0.051 | dasatinib -0.07 | [3] 0.024 | [4] -0.133 | [5] -0.071 | tipifarnib 0.008 | mubritinib -0.048 | [6] -0.027 | [7] -0.004 | [8] 0.032 | [9] -0.049 | entinostat -0.008 | vorinostat -0.009 | citarinostat -0.038 | silmitasertib 0.119 | [10] -0.063 | [11] -0.043

ROCK2 (UniProt O75116)
inactive: bafetinib -0.033 | [1] -0.006 | nilotinib -0.05 | [2] -0.202 | dasatinib -0.064 | [3] 0.009 | [4] -0.091 | [5] 0.014 | tipifarnib -0.008 | mubritinib 0.013 | [6] 0.043 | [7] -0.044 | [8] -0.106 | [9] -0.017 | entinostat 0.031 | vorinostat 0.08 | citarinostat 0.013 | silmitasertib 0.096 | [10] 0.017 | [11] 0.06

RPA1 (UniProt P27694)
Sequence of UniProt P27694 (P27694 whole entry, looked up): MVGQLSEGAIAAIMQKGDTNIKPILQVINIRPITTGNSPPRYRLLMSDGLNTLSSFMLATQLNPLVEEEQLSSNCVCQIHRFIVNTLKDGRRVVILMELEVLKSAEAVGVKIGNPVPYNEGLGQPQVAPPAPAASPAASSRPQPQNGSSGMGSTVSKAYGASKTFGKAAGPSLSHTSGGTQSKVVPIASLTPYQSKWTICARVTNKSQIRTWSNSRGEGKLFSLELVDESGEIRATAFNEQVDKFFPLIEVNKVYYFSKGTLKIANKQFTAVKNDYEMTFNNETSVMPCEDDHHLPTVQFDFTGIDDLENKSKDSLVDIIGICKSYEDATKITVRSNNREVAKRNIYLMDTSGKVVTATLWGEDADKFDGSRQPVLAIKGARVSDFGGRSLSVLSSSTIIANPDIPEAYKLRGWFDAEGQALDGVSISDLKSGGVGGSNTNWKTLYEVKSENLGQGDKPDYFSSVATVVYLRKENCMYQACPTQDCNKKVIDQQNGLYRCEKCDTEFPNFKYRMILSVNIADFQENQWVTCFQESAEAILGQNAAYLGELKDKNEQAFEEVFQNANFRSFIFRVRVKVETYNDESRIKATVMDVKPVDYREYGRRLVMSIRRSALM
inactive: bafetinib 0.029 | [1] 0.019 | nilotinib -0.051 | [2] -0.1 | dasatinib 0.077 | [3] 0.016 | [4] -0.004 | [5] 0.015 | tipifarnib -0.074 | mubritinib 0.026 | [6] -0.189 | [7] 0.007 | [8] -0.049 | [9] -0.052 | entinostat 0.06 | vorinostat 0.106 | citarinostat 0.079 | silmitasertib -0.02 | [10] -0.046 | [11] 0.006

RPS20 isoform 2 (UniProt P60866)
inactive: bafetinib 0.178 | [1] -0.005 | nilotinib -0.006 | [2] 0.223 | dasatinib 0.05 | [3] -0.071 | [4] -0.078 | [5] -0.008 | tipifarnib 0.094 | mubritinib -0.059 | [6] -0.012 | [7] 0.056 | [8] 0.151 | [9] 0.037 | entinostat -0.029 | vorinostat 0.012 | citarinostat -0.091 | silmitasertib -0.006 | [10] 0.072 | [11] -0.1

RNF14 (UniProt Q9UBS8)
Sequence of UniProt Q9UBS8 (Q9UBS8 whole entry, looked up): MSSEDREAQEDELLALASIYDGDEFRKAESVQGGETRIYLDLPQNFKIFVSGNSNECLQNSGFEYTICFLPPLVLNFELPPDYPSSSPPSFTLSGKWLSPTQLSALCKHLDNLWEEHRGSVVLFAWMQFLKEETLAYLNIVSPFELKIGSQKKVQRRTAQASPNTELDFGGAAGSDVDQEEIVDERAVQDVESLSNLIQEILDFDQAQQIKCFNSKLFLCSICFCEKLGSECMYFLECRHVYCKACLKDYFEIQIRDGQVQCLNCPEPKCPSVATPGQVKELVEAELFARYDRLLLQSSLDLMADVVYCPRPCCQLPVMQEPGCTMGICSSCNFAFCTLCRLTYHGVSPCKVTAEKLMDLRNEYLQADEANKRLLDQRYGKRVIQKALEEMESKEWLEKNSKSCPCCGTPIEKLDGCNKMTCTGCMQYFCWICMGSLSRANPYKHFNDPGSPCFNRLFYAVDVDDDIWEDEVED
inactive: bafetinib -0.033 | [1] 0.05 | nilotinib -0.002 | [2] -0.07 | dasatinib -0.136 | [3] -0.048 | [4] -0.017 | [5] 0.033 | tipifarnib -0.05 | mubritinib 0.017 | [6] -0.016 | [7] -0.054 | [8] -0.157 | [9] 0.008 | entinostat 0.037 | vorinostat 0.021 | citarinostat -0.006 | silmitasertib 0.003 | [10] -0.127 | [11] -0.007

RPS2 (UniProt P15880)
inactive: bafetinib 0.284 | [1] 0 | nilotinib 0 | [2] 0.198 | dasatinib 0.13 | [3] -0.035 | [4] -0.216 | [5] -0.105 | tipifarnib 0.077 | mubritinib -0.095 | [6] 0.035 | [7] 0.081 | [8] 0.195 | [9] 0.089 | entinostat -0.036 | vorinostat 0.001 | citarinostat -0.079 | silmitasertib 0.01 | [10] 0.086 | [11] -0.189

RBM33 (UniProt Q96EV2)
Sequence of UniProt Q96EV2 (Q96EV2 whole entry, looked up): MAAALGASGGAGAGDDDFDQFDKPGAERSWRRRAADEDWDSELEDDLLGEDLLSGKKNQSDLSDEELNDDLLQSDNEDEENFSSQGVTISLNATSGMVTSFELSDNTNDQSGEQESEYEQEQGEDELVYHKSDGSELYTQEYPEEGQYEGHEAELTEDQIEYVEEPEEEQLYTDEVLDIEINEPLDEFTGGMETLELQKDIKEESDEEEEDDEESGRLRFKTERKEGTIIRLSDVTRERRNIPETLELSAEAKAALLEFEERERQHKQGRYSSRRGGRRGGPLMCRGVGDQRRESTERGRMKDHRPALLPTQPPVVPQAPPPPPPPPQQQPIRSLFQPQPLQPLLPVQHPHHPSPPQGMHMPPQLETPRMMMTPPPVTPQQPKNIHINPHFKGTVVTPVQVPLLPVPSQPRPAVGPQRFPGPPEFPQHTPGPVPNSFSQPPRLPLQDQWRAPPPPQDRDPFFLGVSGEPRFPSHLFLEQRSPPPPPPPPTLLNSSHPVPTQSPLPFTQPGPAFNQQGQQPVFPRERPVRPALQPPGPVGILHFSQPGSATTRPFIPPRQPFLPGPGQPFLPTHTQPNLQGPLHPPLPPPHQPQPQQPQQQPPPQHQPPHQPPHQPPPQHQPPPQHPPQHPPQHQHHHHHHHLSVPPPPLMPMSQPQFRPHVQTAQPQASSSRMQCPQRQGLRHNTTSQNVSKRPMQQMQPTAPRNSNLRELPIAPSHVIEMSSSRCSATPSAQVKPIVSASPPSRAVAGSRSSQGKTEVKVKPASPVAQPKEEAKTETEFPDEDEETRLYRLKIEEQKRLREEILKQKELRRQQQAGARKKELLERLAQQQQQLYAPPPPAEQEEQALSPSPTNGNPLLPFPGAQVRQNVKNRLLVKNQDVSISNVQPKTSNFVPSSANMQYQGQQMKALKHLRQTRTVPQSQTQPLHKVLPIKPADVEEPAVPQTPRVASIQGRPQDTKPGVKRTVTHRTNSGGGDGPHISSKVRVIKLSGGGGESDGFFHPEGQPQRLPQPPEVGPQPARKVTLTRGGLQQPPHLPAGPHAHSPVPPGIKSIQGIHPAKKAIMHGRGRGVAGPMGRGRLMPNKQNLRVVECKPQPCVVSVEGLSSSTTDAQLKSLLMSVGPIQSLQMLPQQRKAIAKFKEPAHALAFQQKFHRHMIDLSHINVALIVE
inactive: bafetinib -0.055 | [1] 0.012 | nilotinib -0.036 | [2] -0.143 | dasatinib 0.013 | [3] -0.11 | [4] 0.024 | [5] -0.013 | tipifarnib 0.085 | mubritinib -0.004 | [6] 0.019 | [7] -0.055 | [8] -0.024 | [9] 0.003 | entinostat 0.027 | vorinostat 0.037 | citarinostat 0.042 | silmitasertib 0.038 | [10] -0.003 | [11] -0.046

SLBP (UniProt Q14493)
inactive: bafetinib 0.11 | [1] -0.017 | nilotinib -0.05 | [2] -0.093 | dasatinib 0.031 | [4] -0.042 | [5] -0.033 | tipifarnib 0 | mubritinib -0.023 | [6] 0.043 | [7] 0.051 | [8] -0.028 | [9] -0.005 | entinostat 0.018 | vorinostat 0.085 | citarinostat 0.035 | silmitasertib 0.007 | [10] 0.064 | [11] 0.035
active: [3] -0.423

RAB9A (UniProt P51151)
Sequence of UniProt P51151 (P51151 whole entry, looked up): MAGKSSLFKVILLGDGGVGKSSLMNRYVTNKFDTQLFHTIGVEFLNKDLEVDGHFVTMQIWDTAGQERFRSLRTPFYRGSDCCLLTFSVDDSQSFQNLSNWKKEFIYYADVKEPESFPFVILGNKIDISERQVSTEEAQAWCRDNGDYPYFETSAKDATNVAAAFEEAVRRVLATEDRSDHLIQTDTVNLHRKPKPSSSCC
inactive: bafetinib -0.073 | [1] -0.021 | nilotinib -0.01 | [2] 0.012 | dasatinib 0.002 | [3] 0.002 | [4] 0.104 | [5] 0.001 | tipifarnib 0.001 | mubritinib 0.002 | [6] 0.014 | [7] -0.026 | [9] -0.022 | entinostat 0 | vorinostat 0.035 | citarinostat 0.039 | silmitasertib -0.028 | [10] -0.032 | [11] -0.018
active: [8] -0.229

RPRD1B (UniProt Q9NQG5)
Sequence of UniProt Q9NQG5 (Q9NQG5 whole entry, looked up): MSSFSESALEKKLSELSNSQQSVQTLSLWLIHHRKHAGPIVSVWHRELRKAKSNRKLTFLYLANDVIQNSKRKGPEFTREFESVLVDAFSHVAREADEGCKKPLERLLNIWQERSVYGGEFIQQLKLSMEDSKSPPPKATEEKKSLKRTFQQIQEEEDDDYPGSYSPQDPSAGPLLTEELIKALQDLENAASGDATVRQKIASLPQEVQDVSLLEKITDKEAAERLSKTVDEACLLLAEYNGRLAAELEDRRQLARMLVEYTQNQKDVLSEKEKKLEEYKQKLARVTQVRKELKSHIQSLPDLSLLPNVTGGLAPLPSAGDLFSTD
inactive: bafetinib -0.036 | [1] 0.04 | nilotinib -0.036 | [2] -0.072 | dasatinib -0.099 | [3] -0.024 | [4] -0.021 | [5] -0.035 | tipifarnib -0.039 | mubritinib 0.032 | [6] -0.058 | [7] -0.03 | [8] -0.087 | [9] -0.081 | entinostat 0.051 | vorinostat 0.049 | citarinostat 0.029 | silmitasertib 0.031 | [11] -0.049
active: [10] -0.346

RBM4 (UniProt Q9BWF3)
Sequence of UniProt Q9BWF3 (Q9BWF3 whole entry, looked up): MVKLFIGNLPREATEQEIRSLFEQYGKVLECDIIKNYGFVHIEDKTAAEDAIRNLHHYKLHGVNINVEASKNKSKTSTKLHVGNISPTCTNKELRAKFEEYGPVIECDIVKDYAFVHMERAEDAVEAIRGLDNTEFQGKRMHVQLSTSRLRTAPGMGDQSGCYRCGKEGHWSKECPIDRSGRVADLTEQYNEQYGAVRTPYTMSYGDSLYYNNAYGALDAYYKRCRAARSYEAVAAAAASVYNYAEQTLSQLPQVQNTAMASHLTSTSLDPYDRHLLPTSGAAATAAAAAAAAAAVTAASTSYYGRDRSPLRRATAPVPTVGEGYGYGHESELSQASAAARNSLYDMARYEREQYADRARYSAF
inactive: bafetinib -0.049 | [1] -0.01 | nilotinib -0.047 | [2] -0.095 | dasatinib -0.033 | [3] -0.039 | [4] -0.054 | [5] -0.063 | tipifarnib -0.013 | mubritinib -0.082 | [6] 0.015 | [7] -0.031 | [8] -0.017 | [9] -0.033 | entinostat 0.023 | vorinostat 0.06 | citarinostat -0.015 | silmitasertib 0.095 | [10] -0.002 | [11] -0.092

SEPTIN5 (UniProt Q99719)
inactive: bafetinib -0.017 | [1] 0.021 | nilotinib -0.011 | [2] 0.002 | dasatinib -0.048 | [3] -0.006 | [4] 0.051 | [5] 0.025 | tipifarnib -0.024 | mubritinib 0.007 | [6] -0.005 | [7] -0.012 | [8] -0.011 | [9] -0.004 | entinostat -0.017 | vorinostat -0.001 | citarinostat 0.059 | silmitasertib -0.038 | [10] -0.013 | [11] -0.021

RNPEP (UniProt Q9H4A4)
Sequence of UniProt Q9H4A4 (Q9H4A4 whole entry, looked up): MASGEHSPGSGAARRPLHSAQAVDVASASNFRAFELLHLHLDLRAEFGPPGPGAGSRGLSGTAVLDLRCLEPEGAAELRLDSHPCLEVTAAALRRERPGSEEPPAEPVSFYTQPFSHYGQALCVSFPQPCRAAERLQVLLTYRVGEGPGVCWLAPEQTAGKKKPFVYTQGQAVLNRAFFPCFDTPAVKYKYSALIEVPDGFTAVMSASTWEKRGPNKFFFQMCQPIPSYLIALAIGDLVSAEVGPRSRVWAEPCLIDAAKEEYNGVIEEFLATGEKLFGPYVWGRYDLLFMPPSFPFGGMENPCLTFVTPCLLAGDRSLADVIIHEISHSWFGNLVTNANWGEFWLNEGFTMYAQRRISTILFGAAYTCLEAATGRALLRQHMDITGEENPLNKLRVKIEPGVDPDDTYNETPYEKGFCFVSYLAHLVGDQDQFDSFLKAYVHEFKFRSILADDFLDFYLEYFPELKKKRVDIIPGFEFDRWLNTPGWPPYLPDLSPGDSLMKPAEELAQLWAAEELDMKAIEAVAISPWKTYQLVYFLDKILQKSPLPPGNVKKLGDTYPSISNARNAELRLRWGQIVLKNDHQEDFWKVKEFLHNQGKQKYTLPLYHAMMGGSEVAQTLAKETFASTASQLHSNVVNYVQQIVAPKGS
inactive: bafetinib 0.003 | [1] 0.035 | nilotinib -0.004 | [2] -0.041 | dasatinib -0.134 | [3] 0.025 | [4] 0.012 | [5] 0.043 | tipifarnib -0.116 | mubritinib 0.051 | [6] -0.001 | [7] -0.093 | [8] -0.086 | [9] -0.027 | entinostat 0.042 | vorinostat 0.033 | citarinostat 0.018 | silmitasertib 0.031 | [10] -0.017 | [11] -0.033

RB1 (UniProt P06400)
Sequence of UniProt P06400 (P06400 whole entry, looked up): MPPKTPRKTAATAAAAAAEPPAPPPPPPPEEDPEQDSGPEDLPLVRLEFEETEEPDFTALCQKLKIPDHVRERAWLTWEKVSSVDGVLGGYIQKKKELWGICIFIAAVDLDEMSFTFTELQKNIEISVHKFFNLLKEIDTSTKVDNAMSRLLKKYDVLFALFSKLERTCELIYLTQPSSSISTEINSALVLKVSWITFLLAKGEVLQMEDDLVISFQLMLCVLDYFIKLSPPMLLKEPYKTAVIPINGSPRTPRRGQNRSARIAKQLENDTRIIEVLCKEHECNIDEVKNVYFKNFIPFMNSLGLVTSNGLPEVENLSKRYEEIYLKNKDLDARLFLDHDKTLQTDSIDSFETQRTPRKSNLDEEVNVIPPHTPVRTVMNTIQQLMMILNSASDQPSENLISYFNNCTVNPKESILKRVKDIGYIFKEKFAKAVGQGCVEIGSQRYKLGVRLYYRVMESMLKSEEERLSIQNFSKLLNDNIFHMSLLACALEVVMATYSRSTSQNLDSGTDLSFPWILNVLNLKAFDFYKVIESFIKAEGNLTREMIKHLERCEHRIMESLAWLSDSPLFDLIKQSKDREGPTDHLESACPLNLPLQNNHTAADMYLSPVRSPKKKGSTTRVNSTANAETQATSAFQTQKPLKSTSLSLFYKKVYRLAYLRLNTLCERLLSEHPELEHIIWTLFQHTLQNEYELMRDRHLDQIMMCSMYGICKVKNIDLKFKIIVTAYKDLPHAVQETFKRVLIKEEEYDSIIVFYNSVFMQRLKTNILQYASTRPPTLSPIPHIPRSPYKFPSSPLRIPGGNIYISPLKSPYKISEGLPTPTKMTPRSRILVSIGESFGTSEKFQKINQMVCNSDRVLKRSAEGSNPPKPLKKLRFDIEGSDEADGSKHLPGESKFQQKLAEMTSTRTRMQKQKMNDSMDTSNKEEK
inactive: bafetinib 0.006 | [1] 0.01 | nilotinib 0.015 | dasatinib 0.011 | [4] 0.082 | [5] 0.011 | tipifarnib 0.004 | mubritinib 0.046 | [6] 0.11 | [7] -0.133 | [8] -0.072 | [9] -0.01 | entinostat 0.015 | vorinostat 0.05 | citarinostat 0.039 | silmitasertib 0.039 | [11] -0.038
active: [2] -0.378 | [3] -0.716 | [10] -0.241
